Experimental data published in PubChem BioAssay (NCI).
The panel holds about 83,000 compounds, 20% with a hit somewhere; the sample as a whole holds those more often.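 Values shown are percent growth following 48 h exposure of cells in 96-well plates to a single concentration of compound; below 10 was considered active.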 A number with no mark means an inactive call. The source made the active and inactive calls.

Tests used:
Assay in all cases: NCI-60 one-dose screen, 48 h (100 = growth as untreated, 0 = no growth, -100 = all killed)
Conditions in all cases: 10 µM unless noted
[1] = system: SK-MEL-2 melanoma
[2] = system: EKVX NSCLC
[3] = system: SN12C renal
[4] = system: UO-31 renal
[5] = system: TK-10 renal
[6] = system: ACHN renal
[7] = system: CAKI-1 renal
[8] = system: A498 renal
[9] = system: CCRF-CEM leukemia
[10] = system: MOLT-4 leukemia

Row | SMILES | growth [1] | growth [2] | growth [3] | growth [4] | growth [5] | growth [6] | growth [7] | growth [8] | growth [9] | growth [10]
1 | O=C(/C=C/c1ccc(Br)cc1)c1ccc(-n2cc(CN3CCN(c4cc5c(cc4F)c(=O)c(C(=O)O)cn5C4CC4)CC3)nn2)cc1 | 97.2% | 90.7% | 44.9% | 65.7% | 91.4% | 93.7% | 64.4% | 57.4% | 56.3% | 67.7%
2 | Fc1ccc2c(c1)c(-c1nc(-c3c[nH]c4ncccc34)cs1)cn2CCCN1CCOCC1 | 60.5% | 55.9% | 73.9% | 31.5% | 66.9% | 42.2% | 56.2% | 51% | 21.8% | 24.8%
3 | O=C1OCC2=C1C(c1cccc(C(F)(F)F)c1)c1cc3c(cc1N2CCO)OCO3 (stereo not given) | 24% | 49.7% | 46.8% | 47.3% | 60.8% | 42.8% | 26.8% | 20.9% | 7.82% (active) | 20%
4 | N#Cc1c(-c2ccccc2)cc(-c2ccccc2)n(CCCC(=O)NO)c1=O | 34.1% | 27.1% | 25.8% | -24.8% (active) | 34.3% | 8.48% (active) | 10.6% | -6.11% (active) | 10.9% | 14.1%
5 | CC(C)c1ccc(NC(=O)Nc2ccc(NC(=O)c3ccccc3N)cc2)cc1 | 45.3% | 48.2% | 91.6% | 20.5% | 65.5% | 29.6% | 70.7% | 49.6% | 29% | 19.2%
6 | COc1ccc2c(c1)c(-c1nc(-c3cn(C)c4ncccc34)cs1)cn2CCO | 93% | 67.5% | 86.1% | 67.7% | 83% | 72.1% | 88.7% | 49.3% | 43.3% | 58.2%
7 | CN1CCN(C(=O)c2cc(-c3ccc4ncnc(N5CCc6cc(F)c(Cl)cc65)c4c3)cnc2N)CC1 | -48% (active) | -10.2% (active) | 9.07% (active) | 3.95% (active) | -14.2% (active) | 5.3% (active) | -33.3% (active) | -69.2% (active) | 7.93% (active) | 1.54% (active)
8 | CN1CCN(Cc2cc(NC(=O)c3cccc(C#Cc4cccc5[nH]nc(N)c45)c3)cc(C(F)(F)F)c2)CC1 | 17.8% | 46% | 19.3% | -17% (active) | 61.4% | 4.75% (active) | 70.8% | 42.6% | -8.44% (active) | -35.2% (active)
9 | Cc1ccc2[nH]c(-c3ccc(S(C)(=O)=O)cc3)c(/C=N/N=C(N)N)c2c1 | 43.2% | 90.2% | 56.9% | 60% | 90.9% | 63% | 52.3% | 38.2% | 37.2% | 41.6%
10 | Cn1cc(-c2nonc2-c2c[nH]c3ccc(F)cc23)c2cc(Br)ccc21 | 71.5% | 37.6% | 63.7% | 30.4% | 57% | 38.4% | 25.3% | 44.8% | 40.7% | 32.1%
11 | Cc1cc(N2CCN(C)CC2)nc(NCc2cc(Nc3ccnc4cc(Cl)ccc34)ccc2F)n1 | -67.8% (active) | 27.4% | -20.8% (active) | -27.1% (active) | -29.5% (active) | -10.6% (active) | 12.9% | -40.7% (active) | -4.6% (active) | 10.2%
12 | CCn1cc(CNc2ccc(C(=O)Nc3cc4cc(OC)c(OC)cc4c(C)n3)cc2)c(C)n1 | 11.5% | 59.7% | 67% | 22.4% | 49% | 36.1% | 30.1% | 93.6% | 11.8% | 9.9% (active)
13 | N=C(N)c1ccc(-c2ccc(-c3ccc(F)cc3)s2)s1 | 73.6% | 41.4% | -50% (active) | -32.6% (active) | 28.5% | -73.7% (active) | 0.453% (active) | 58.9% | -33.6% (active) | -44.2% (active)
